# According to the supplement of paper PMC10849652:
# The full data set covers some 7,900 targets. This sample favours those with a hit. About 0.6% of all pairs of compound and target were hits. A number with no mark means an inactive call.
# Columns and labels:
# Assay in all cases: log2 fold change, soluble protein after heating vs DMSO (PISA); higher = thermal stabilisation; K562 cells, 10 uM, 30 min; active = over 0.2 and 3.5 SD of the protein, either way, in both replicates (recomputed)
# [1] = compound: CC1=C(C=C(C=C1)NC(=O)C2=CC(=CC=C2)C(C)(C)C#N)NC3=CC4=C(C=C3)N=CN(C4=O)C
# Summary of the method: (§1)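 K562 cells at 2×10^6 cells/mL were exposed to 10 μM compound for 30 min, then aliquots were heated for 3 min across 48°C-58°C, pooled, and extracted in PBS containing 0.5% NP-40 at 4°C. The supernatant after 21,000xg for 90 min was taken as soluble protein and measured by TMTpro 16plex LC-MS/MS with channel sums equalised. Thermal stability is reported relative to control samples, with values from duplicates. Fold changes are given on a log2 scale.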
# [2] = compound: CC1=C(C=C(C=C1)NC(=O)C2=CC(=CC=C2)N(C)C)NC(=O)C3=CC=C(C=C3)O
# Summary of the method: as §1
# [3] = compound: CC1=CC=C(C=C1)SC2=C3C=C(SC3=CN=C2)C(=O)N
# Summary of the method: as §1
# [4] = compound: CC1=NC(=CC=C1)C2=C(N=C(N2)C(C)(C)C)C3=CC4=NC=CN=C4C=C3
# Summary of the method: as §1
# [5] = compound: CCCCN(Cc1ccc(C(=O)NO)cc1)C(=O)Nc1ccccc1 [Nexturastat A]
# Summary of the method: as §1
# [6] = compound: CCCS(=O)(=O)Nc1ccc(F)c(C(=O)c2c[nH]c3ncc(-c4ccc(Cl)cc4)cc23)c1F [vemurafenib]
# Summary of the method: as §1
# [7] = compound: CCCS(=O)(=O)Nc1ccc(F)c(C(=O)c2c[nH]c3ncc(Cl)cc23)c1F
# Summary of the method: as §1
# [8] = compound: CCCc1cc(C)[nH]c(=O)c1CNC(=O)c1cc(-c2ccnc(N3CCN(C)CC3)c2)cc2c1cnn2C(C)C
# Summary of the method: as §1
# [9] = compound: CCN(CC)Cc1ccc2cc(COC(=O)Nc3ccc(C(=O)NO)cc3)ccc2c1 [givinostat]
# Summary of the method: as §1
# [10] = compound: CCN(CCCOc1ccc2c(Nc3cc(CC(=O)Nc4cccc(F)c4)[nH]n3)ncnc2c1)CCOP(=O)(O)O [barasertib]
# Summary of the method: as §1
# [11] = compound: CC[C@@H]1C(=O)N(C)c2cnc(Nc3ccc(C(=O)NC4CCN(C)CC4)cc3OC)nc2N1C1CCCC1
# Summary of the method: as §1
# [12] = compound: CC[C@@H]1C(=O)N(C)c2cnc(Nc3ccc(C(=O)N[C@H]4CC[C@H](N5CCN(CC6CC6)CC5)CC4)cc3OC)nc2N1C(C)C [volasertib]
# Summary of the method: as §1
# [13] = compound: CC[C@H](C)N1C=C(C2=C(C=C(C=C21)C3=CN=C(C=C3)N4CCNCC4)C(=O)NCC5=C(C=C(NC5=O)C)C)C
# Summary of the method: as §1
# [14] = compound: CC[C@H](C)[C@@H](C(=O)N[C@@H]([C@@H](C)O)C(=O)N[C@@H](CC(C)C)C(=O)[C@]1(CO1)C)NC(=O)[C@H]([C@@H](C)CC)N(C)C(=O)C [epoxomicin]
# Summary of the method: as §1
# [15] = compound: CCn1c(C(=O)N(C2CC2)C2CC2)cc2c3c(ncn3C)c(Nc3cc(C)n(C)n3)nc21
# Summary of the method: as §1
# [16] = compound: CCn1cc(-c2ccnc3[nH]c(-c4cccc(CN(C)C)c4)cc23)c(-c2ccc(NC(=O)N(C)C)cc2)n1
# Summary of the method: as §1
# [17] = compound: CN(C)CC(=O)Nc1ccc2[nH]c(=O)c3ccccc3c2c1
# Summary of the method: as §1
# [18] = compound: CN(CCOC1=CC=C(C=C1)C[C@H]2C(=O)NC(=O)S2)C3=CC=CC=N3 (racemic) [rosiglitazone]
# Summary of the method: as §1
# [19] = compound: CN1C2=C(C3=C1C(=O)N(N=C3)CC4=CC(=CC=C4)N)SC(=C2)S(=O)C
# Summary of the method: as §1
# [20] = compound: CN1CCC(CNc2ccc3ncc(-c4cccc(OC(F)(F)F)c4)n3n2)CC1
# Summary of the method: as §1
# Sequence of UniProt O60313 (O60313 whole entry, looked up): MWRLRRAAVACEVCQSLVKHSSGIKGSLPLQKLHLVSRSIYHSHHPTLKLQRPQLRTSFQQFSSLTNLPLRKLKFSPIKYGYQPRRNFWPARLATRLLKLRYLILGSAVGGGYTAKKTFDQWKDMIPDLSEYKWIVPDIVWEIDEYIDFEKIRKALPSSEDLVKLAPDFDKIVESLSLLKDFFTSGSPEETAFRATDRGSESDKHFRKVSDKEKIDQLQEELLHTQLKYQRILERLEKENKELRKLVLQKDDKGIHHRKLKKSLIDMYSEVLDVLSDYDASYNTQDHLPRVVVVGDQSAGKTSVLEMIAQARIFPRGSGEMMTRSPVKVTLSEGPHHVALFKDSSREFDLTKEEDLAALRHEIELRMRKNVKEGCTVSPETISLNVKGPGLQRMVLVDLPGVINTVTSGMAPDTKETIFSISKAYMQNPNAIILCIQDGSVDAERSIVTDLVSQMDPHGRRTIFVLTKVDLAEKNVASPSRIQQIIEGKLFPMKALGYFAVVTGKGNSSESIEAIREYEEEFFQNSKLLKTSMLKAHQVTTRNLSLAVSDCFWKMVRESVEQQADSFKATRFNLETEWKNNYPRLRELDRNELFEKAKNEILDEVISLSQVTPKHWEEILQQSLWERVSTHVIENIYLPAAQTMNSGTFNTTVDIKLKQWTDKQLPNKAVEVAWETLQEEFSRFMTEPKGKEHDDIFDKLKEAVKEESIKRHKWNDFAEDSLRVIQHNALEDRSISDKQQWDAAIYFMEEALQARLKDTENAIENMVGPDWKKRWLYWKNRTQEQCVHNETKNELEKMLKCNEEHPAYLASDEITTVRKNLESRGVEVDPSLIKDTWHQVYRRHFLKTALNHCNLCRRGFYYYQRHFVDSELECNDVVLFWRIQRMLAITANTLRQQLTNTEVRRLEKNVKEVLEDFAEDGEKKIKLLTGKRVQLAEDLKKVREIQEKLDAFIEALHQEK
# Sequence of UniProt Q15003 (Q15003 whole entry, looked up): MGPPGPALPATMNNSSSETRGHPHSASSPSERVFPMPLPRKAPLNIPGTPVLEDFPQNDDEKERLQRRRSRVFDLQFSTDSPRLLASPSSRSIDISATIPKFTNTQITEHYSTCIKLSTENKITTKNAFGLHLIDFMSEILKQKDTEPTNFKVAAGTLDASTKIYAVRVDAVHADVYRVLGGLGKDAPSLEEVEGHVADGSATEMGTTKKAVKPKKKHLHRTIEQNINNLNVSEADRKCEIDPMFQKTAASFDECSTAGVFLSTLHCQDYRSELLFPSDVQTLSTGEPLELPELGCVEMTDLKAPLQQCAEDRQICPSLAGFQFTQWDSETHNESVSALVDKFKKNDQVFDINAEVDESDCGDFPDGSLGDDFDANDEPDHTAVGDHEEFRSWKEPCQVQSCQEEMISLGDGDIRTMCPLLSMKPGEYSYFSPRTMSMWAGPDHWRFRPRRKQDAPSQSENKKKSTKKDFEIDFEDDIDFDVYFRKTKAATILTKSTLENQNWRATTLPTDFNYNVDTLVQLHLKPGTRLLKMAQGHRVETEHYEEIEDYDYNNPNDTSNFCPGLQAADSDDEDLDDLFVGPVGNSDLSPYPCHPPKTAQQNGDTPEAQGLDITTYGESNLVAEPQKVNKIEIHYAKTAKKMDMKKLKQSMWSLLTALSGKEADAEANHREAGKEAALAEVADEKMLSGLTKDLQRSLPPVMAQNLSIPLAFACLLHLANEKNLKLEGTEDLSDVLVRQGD
# Sequence of UniProt P43246 (P43246 whole entry, looked up): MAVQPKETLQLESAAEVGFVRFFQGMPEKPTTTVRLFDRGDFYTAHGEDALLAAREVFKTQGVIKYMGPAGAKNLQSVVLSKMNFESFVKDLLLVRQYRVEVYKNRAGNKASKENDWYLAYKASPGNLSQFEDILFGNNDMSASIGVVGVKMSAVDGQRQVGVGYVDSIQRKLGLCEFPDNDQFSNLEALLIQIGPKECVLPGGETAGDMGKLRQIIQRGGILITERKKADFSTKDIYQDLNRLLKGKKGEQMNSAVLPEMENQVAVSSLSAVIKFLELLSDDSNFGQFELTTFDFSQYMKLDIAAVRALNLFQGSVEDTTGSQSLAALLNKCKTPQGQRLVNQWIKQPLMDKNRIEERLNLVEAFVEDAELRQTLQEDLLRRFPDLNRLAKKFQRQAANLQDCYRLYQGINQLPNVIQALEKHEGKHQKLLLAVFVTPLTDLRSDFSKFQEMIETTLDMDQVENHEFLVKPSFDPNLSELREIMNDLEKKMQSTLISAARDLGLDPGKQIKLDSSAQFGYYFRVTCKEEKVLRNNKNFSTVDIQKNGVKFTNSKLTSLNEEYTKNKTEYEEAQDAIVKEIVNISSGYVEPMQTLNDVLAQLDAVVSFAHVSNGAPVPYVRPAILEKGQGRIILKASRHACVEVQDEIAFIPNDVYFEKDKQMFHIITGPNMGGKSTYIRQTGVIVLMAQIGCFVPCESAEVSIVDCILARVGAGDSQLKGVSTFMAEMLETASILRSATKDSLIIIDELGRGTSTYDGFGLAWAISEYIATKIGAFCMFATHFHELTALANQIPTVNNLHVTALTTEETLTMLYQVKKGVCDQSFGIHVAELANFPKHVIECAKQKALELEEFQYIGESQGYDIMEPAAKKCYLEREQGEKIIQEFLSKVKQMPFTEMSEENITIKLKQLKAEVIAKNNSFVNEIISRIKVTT
# Sequence of UniProt Q92692 (Q92692 whole entry, looked up): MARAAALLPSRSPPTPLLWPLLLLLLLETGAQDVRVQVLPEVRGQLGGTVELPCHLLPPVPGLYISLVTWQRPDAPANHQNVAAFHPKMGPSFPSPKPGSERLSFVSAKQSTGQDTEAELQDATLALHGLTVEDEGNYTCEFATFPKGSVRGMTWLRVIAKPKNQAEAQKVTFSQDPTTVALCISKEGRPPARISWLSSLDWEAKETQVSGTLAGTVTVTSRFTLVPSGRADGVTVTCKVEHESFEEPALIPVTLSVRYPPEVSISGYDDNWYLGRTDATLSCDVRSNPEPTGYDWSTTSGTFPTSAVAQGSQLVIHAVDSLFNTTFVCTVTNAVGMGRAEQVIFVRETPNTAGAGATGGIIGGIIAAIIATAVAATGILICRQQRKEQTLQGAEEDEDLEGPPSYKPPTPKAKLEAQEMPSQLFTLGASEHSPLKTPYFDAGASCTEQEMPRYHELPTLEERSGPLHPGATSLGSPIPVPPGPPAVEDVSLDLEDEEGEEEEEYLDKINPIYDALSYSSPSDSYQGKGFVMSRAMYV
# Sequence of UniProt Q8NCF5 (Q8NCF5 whole entry, looked up): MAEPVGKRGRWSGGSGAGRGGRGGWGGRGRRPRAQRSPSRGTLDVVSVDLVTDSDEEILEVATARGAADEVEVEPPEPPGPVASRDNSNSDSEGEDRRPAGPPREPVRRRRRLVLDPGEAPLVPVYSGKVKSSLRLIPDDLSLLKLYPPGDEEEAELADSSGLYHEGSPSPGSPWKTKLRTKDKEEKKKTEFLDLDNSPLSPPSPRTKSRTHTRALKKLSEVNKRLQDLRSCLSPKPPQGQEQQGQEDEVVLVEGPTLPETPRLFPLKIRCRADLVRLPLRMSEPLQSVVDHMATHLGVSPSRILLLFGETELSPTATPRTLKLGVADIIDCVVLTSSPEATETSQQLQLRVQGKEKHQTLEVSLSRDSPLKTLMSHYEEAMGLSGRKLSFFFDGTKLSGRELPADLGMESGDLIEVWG
# Sequence of UniProt Q01804 (Q01804 whole entry, looked up): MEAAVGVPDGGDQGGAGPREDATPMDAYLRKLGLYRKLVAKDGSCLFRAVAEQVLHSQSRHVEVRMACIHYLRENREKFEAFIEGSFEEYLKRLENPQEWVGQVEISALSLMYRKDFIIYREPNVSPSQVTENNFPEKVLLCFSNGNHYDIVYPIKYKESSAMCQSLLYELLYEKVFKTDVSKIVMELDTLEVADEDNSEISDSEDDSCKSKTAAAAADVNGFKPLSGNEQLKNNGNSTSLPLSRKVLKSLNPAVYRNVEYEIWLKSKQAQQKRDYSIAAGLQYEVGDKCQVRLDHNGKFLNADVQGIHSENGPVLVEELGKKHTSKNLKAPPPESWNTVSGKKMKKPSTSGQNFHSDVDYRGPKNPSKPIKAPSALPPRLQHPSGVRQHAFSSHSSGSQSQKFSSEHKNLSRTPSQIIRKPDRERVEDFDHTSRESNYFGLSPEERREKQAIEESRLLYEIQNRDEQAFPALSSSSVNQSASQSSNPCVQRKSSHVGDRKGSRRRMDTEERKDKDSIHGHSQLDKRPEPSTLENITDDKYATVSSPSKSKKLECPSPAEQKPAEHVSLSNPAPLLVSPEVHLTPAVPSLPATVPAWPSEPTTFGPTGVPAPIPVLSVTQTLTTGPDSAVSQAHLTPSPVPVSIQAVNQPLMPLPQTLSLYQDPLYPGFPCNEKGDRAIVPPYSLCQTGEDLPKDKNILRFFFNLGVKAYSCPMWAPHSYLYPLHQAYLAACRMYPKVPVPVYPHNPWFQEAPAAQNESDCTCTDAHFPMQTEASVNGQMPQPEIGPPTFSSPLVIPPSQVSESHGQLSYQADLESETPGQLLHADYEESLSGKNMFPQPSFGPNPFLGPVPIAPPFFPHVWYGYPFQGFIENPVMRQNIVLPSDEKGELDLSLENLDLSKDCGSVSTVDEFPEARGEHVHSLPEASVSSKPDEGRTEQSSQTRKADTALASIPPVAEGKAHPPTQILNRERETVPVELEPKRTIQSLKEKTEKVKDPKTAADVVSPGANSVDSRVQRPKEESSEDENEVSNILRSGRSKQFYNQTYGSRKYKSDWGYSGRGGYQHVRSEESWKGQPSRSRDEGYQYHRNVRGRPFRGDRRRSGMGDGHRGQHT
# Sequence of UniProt Q9BV86 (Q9BV86 whole entry, looked up): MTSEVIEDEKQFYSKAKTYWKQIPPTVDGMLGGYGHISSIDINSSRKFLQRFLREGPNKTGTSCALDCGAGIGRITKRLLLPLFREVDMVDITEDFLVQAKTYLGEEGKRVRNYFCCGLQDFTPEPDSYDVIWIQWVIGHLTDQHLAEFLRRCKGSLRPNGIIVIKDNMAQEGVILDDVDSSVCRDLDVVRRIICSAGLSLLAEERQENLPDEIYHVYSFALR
# Sequence of UniProt O00483 (O00483 whole entry, looked up): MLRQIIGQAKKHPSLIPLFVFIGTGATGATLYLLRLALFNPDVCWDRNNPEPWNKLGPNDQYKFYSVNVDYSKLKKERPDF
Target,log2 fold change [1],log2 fold change [2],log2 fold change [3],log2 fold change [4],log2 fold change [5],log2 fold change [6],log2 fold change [7],log2 fold change [8],log2 fold change [9],log2 fold change [10],log2 fold change [11],log2 fold change [12],log2 fold change [13],log2 fold change [14],log2 fold change [15],log2 fold change [16],log2 fold change [17],log2 fold change [18],log2 fold change [19],log2 fold change [20]
NUP210 (UniProt Q8TEM1),-0.029,0.052,0.084,0.035,-0.08,-0.002,0.058,-0.05,-0.017,0.029,-0.001,-0.12,0,0.03,0.002,-0.053,0.03,0.03,-0.026,-0.348 (active)
OTUD4 (UniProt Q01804),-0.038,-0.017,-0.035,-0.069,0.055,-0.016,0.007,-0.03,0.05,-0.083,0.078,-0.067,0.009,-0.085,-0.016,0.098,0.011,-0.013,0.041,0.075
MRPS2 (UniProt Q9Y399),0.075,-0.049,-0.018,0.029,0.049,0.126,0.041,-0.084,-0.044,-0.031,-0.048,0.037,0.053,0.02,-0.01,-0.045,0.031,-0.003,0.016,0.044
NTMT1 (UniProt Q9BV86),0.05,0.037,-0.003,-0.034,-0.042,0.062,0.012,-0.073,-0.066,0.019,-0.047,-0.004,0.051,0.092,0.005,-0.141,0.081,-0.022,-0.037,0.099
MSH2 (UniProt P43246),0.038,-0.067,0.017,0.066,-0.018,0.069,0.08,0.019,0.083,0.057,-0.103,-0.173,0.039,0.066,-0.034,0.036,0.059,0.046,-0.019,-0.067
NECTIN2 (UniProt Q92692),-0.006,-0.026,0.037,-0.049,-0.117,0.016,0.019,0.005,-0.025,-0.024,0.071,0.029,-0.003,0.02,0.018,-0.044,-0.028,-0.023,-0.063,0.138
OPA1 isoform 2 (UniProt O60313),0.01,-0.064,0.027,-0.003,-0.018,-0.001,0.095,-0.002,0.052,0.045,-0.187,-0.264,0.039,0.027,-0.047,-0.081,0.023,0.07,-0.013,-0.347 (active)
NDUFA4 (UniProt O00483),0.046,-0.069,-0.003,0.049,-0.033,0.002,0.018,-0.023,-0.099,0.044,0.033,0.042,-0.019,0.369 (active),0.09,0.019,-0.039,-0.026,0.018,0.101
NFATC2IP (UniProt Q8NCF5),-0.029,-0.026,0.028,0.013,0.007,-0.01,0.014,0.015,0.088,0.124,-0.09,-0.278 (active),0.069,-0.052,0.022,0.038,0.048,0.041,-0.008,-0.103
NISCH (UniProt Q9Y2I1),0.009,-0.07,-0.054,-0.018,0.094,0.055,0.116,-0.077,0.032,0.075,-0.349,-0.487 (active),0.025,0.05,-0.252,-0.121,0.02,0.103,0.086,-0.518 (active)
OGFOD1 (UniProt Q8N543),-0.013,-0.01,0.013,0.033,-0.061,-0.01,-0.006,0.006,-0.112,0.009,0.049,0.038,-0.025,0.042,0.007,-0.013,-0.022,0.059,-0.022,-0.051
NCAPH (UniProt Q15003),0.02,-0.091,0.013,0.012,0.09,0.068,0.065,0.067,0.238,0.042,-0.126,-0.353 (active),0.051,0.011,-0.054,0.052,0.043,0.024,-0.021,-0.116
NGLY1 (UniProt Q96IV0),-0.034,-0.039,0.052,-0.016,0.102,0.009,0.026,0.016,0.036,0.024,-0.07,-0.367 (active),0.04,-0.071,-0.045,-0.03,0.055,0.01,0.044,-0.116
MRPS6 (UniProt P82932),0.081,-0.052,0.006,0.128,0.076,0.1,0.059,0.062,0.037,-0.017,-0.015,-0.045,0.03,-0.012,-0.06,-0.067,0.09,0.072,-0.021,0.027
NDUFB8 (UniProt O95169),0.01,-0.068,0.023,0.024,0.045,0.099,-0.04,-0.025,-0.048,0.023,0.008,-0.016,-0.036,0.074,0.041,0.055,0.016,0.025,0,0.097
NELFB isoform 2 (UniProt Q8WX92),-0.026,-0.062,0.035,0.05,-0.032,0.06,0.08,-0.007,0.069,0.046,-0.176,-0.68 (active),0.118,0.072,-0.057,-0.012,0.068,0.041,-0.02,-0.116
